# Hit rate of the full screen: of about 310,000 compounds, about 2,200 (0.71%) showed an effect of 50% or more. Effects have a minus sign here. The full list was thinned out, with strong results kept by preference.
# Biological target: human ether-à-go-go-related gene (hERG) potassium channel (human, UniProt Q12809)
# Experiment: primary screen, population patch clamp on CHO cells stably expressing hERG; higher = less effect of the substance
# Sequence of human ether-à-go-go-related gene (hERG) potassium channel (Q12809 whole entry, looked up): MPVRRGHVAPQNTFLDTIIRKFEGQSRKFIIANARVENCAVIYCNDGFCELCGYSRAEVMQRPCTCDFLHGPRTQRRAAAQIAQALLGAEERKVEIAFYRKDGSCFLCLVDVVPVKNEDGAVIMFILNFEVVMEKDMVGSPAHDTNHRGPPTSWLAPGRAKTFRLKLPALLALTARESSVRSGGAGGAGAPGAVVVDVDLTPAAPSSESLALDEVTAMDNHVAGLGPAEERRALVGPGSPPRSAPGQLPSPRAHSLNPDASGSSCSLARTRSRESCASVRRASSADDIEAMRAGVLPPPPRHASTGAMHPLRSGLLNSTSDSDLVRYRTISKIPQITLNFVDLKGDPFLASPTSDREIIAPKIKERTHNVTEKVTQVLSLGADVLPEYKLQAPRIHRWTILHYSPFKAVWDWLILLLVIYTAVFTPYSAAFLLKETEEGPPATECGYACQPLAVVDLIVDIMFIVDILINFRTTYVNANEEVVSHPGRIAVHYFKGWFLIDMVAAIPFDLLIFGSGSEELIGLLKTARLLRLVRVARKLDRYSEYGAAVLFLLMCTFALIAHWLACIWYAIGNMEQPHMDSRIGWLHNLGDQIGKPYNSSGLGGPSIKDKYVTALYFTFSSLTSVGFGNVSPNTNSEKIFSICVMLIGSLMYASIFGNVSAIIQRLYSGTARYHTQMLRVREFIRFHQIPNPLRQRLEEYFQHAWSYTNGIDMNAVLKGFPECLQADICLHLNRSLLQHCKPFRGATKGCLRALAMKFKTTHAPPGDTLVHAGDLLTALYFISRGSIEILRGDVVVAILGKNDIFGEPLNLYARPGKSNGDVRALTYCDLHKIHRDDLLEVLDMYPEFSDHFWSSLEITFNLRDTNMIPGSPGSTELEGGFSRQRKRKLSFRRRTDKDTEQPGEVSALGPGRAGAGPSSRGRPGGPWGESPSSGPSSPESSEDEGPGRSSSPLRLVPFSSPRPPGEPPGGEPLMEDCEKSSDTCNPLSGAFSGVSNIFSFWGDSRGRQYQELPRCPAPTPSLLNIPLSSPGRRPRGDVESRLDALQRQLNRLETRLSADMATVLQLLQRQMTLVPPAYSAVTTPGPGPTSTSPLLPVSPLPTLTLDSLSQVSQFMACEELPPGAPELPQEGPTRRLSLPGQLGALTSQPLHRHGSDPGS
row,Compound,"hERG current change (%, negative = inhibition) at 1uM [%]"
1,O=C(Nc1cc(SCC(O)CO)cc([N+](=O)[O-])c1)c1ccc(-n2cnnn2)cc1 (stereo not shown),17.4
2,COc1ccc(CN2C3CCCC2CC(NC(=O)c2cccc(F)c2)C3)cc1 (stereo not shown),-85.9
3,Cc1cc(N2C3CCC2CC(O)(c2ccc(F)cc2)C3)nc(-c2ccccc2)n1 (stereo not shown),9
4,O=C(Oc1ccccc1O)c1cccc2ccccc12,6.76
5,CC(=O)c1cccc(NC(=O)C2CCN(S(C)(=O)=O)CC2)c1,10.7
6,Cc1oc(-c2ccc(Cl)cc2)nc1CN1CCCC(C(=O)NC2CC2)C1 (stereo not shown),-18.2
7,CCOC(=O)C1=C(N)OC2=C(C(=O)CC(C)(C)C2)C1c1ccco1 (stereo not shown),-7.98
8,O=C(/C=C/c1cn(-c2ccccc2)nc1-c1cccc(Cl)c1)N1CCN(c2ccccn2)CC1,11
9,Fc1ccc(NC(=S)N2CCN(C/C=C/c3ccccc3)CC2)c(F)c1,13
10,Cc1ccc(Cn2c(=N)c(C(=O)NCCN3CCOCC3)cc3c(=O)n4ccccc4nc32)cc1,-8.25
11,Cc1ccc(CN2C3CCCC2CC(NC(=S)NCc2ccccc2)C3)cc1 (stereo not shown),-54.4
12,O=[N+]([O-])c1ccc(CN2CCC(Cc3ccccc3)CC2)cc1,-9.62
13,O=C(Nn1c(O)c(C=C2N=c3ccccc3=N2)sc1=S)c1ccccc1Cl,0.388
14,CCC1(C)Cc2ccccc2-c2nc3n(c(=O)c21)CCS3 (stereo not shown),12
15,CCNC1=C(Cl)C(=O)c2ccccc2C1=O,14.3
16,COc1ccc(F)cc1C(=O)C1CCCN(Cc2c[nH]c3ccccc23)C1 (stereo not shown),-18.6
17,O=C(O)c1cn(Cc2ccccc2)c2ccccc2c1=O,-43.6
18,Cc1ccc(OCCC(=O)OCC(=O)c2c(N)n(CC(C)C)c(=O)n(C)c2=O)cc1,-42.3
19,COc1cccc(CN(C(=O)CN2C(=O)c3ccccc3S2(=O)=O)C(C(=O)NCC2CCCO2)c2ccco2)c1 (stereo not shown),-50.1
20,COC(=O)c1cc(S(=O)(=O)NCC2CCN(Cc3cc(C)ccc3C)CC2)c[nH]1,2.48
21,COc1ccc(CCn2c(=N)c(C(=O)NC3CCCC3)cc3c(=O)n4ccccc4nc32)cc1,-89.2
22,COC(=O)C1C(=O)C2=C(CC1C)NC(C)=C(C(=O)OCc1ccc(OC)cc1)C2c1ccc(C)o1 (stereo not shown),0.03

row,Compound,"hERG current change (%, negative = inhibition) at 1uM [%]"
1,Fc1ccc(NC(=S)NCCN2CCOCC2)c(F)c1F,12.2
2,N#CCCSc1ncnc2c1oc1ccccc12,4.55
3,Cc1cc(-c2nn(-c3ccccc3F)cc2CN2CCN(c3ccccn3)CC2)c(C)s1,10.2
4,Cc1cnc(C(=O)OCC(=O)Nc2cc(S(=O)(=O)N3CCCCC3)ccc2Cl)cn1,19.4
5,CC(C)(C)NCCOc1ccc2ccccc2c1,14.6
6,CC[n+]1c(/C=C/C=C/N(C(C)=O)c2ccccc2)sc2ccccc21.[I-],-52.2
7,c1csc(Cn2nnnc2CN2CCN(c3nc4ccccc4s3)CC2)c1,-7.1
8,CCC1(CC)NC(=O)N(CC(=O)Nc2ccc(S(=O)(=O)N3CCOCC3)cc2)C1=O,3.3
9,CCOc1ccc(C2=CSC3=NCCN23)cc1[N+](=O)[O-],-61
10,Cl.OC(CN1C2=NCCCN2c2ccccc21)c1ccc(Br)cc1 (stereo not shown),-86.2
11,Cc1ccc(S(=O)(=O)NCCC(=O)N2CCCCCCC2)cc1,22.3
12,COc1ccc(C(=O)CCC(=O)N2CCN(c3ccc([N+](=O)[O-])cc3)CC2)cc1,-28.4
13,CCN(CC)S(=O)(=O)c1ccc(-n2cnc3cc(C)c(C)cc32)nc1,14.1
14,CN1CCCc2cc3c(C(F)(F)F)cc(=O)oc3nc21,14.3
15,Cl.N=c1n(CCN2CCCCC2)c2ccccc2n1CC(O)COc1ccccc1 (stereo not shown),-32.7
16,CC/C(=C\c1oc2cc3ccccc3cc2[n+]1CC)Nc1ccccc1.[I-],-83.7
17,CCCC(O)(CCN1CCOCC1)c1ccc(Cl)cc1 (stereo not shown),6.26
18,Cn1c(SCC(=O)Nc2cccc(F)c2)nnc1-c1cccnc1,-6.1
19,COc1ccccc1OCc1ccc(C(=O)NN)cc1,5.11
20,COc1ccc2c(c1)sc(N)[n+]2Cc1cc(C)cc2cccnc12.[Br-],-26.5
21,Cc1cccc(OCC(=O)Nc2ccc(C(=O)NCC(C)C)cc2)c1,4.42
22,O=C(O)/C=C\C(=O)O.O=[N+]([O-])c1ccc2nc(N3CCNCC3)ccc2c1,1.34

row,Compound,"hERG current change (%, negative = inhibition) at 1uM [%]"
1,COc1ccc(N2CCN(CC(O)COc3cc(C)ccc3C)CC2)cc1.Cl (stereo not shown),-9.86
2,Cc1ccc(Cn2c(SC3CCOC3=O)nc3ccccc3c2=O)cc1 (stereo not shown),-6.65
3,COCCN(C(=O)CSc1nc2ccccc2c(=O)n1CC(C)C)c1c(N)n(Cc2ccccc2)c(=O)[nH]c1=O,11.8
4,O=C(O)CC1SC(=O)N(CC(=O)c2ccccc2)C1=O (stereo not shown),8.06
5,CCOC(=O)CSc1nc2sc(C(=O)O)c(C)c2c(=O)[nH]1,9.03
6,Cc1ccc(S(=O)(=O)N2CCC(C(=O)Nc3ncccc3O)CC2)cc1,-13.8
7,COc1ccccc1C(=O)C1CCCN(C(=O)C2CCCC2)C1 (stereo not shown),8.68
8,O=C(c1ccc2nsnc2c1)N1CCN(c2ccc([N+](=O)[O-])cc2)CC1,-57.4
9,Cc1cc(OCC(=O)NC(Cc2c[nH]c3ccc(O)cc23)C(=O)O)c2c(C)c(C)c(=O)oc2c1 (stereo not shown),14.5
10,O=C(CSc1nc(-c2ccc(F)cc2)cs1)N1CCN(C(=O)c2ccco2)CC1,-43.2
11,COc1ccc(CN(C)CC2CCCN(CCc3ccc(Cl)cc3)C2)cc1OC (stereo not shown),-78.2
12,COCCNC(=S)NNC(=O)c1cc(C2CC2)nc2ccccc12,14.8
13,NC1=NC[C@@H](Cc2ccc(O)cc2)N1CCC12CC3CC(CC(C3)C1)C2,10.4
14,COc1ccc(CCN(C)C/C=C/c2ccccc2[N+](=O)[O-])cc1OC,-54.3
15,OCCC1CN(Cc2cccn2-c2cccnc2)CCN1Cc1ccccc1 (stereo not shown),-7.57
16,COc1ccc(Nc2nc(C)nc3c2nnn3Cc2ccccc2)cc1OC,4.84
17,CCOC(=O)C1=C(CSc2nc(-c3ccccc3)ccc2C#N)OC(N)=C(C#N)C1c1cccnc1 (stereo not shown),-6.76
18,COc1ccc(CCn2c(=N)c(C(=O)NCC3CCCO3)cc3c(=O)n4ccccc4nc32)cc1 (stereo not shown),-84.4
19,CC(C)(C)NC(=O)c1c(F)c(F)c(F)c(F)c1F,4.34
20,CCOC(=O)c1ccc(CNCc2ccc(C)cc2)cc1,-1.83
21,COc1ccc(OCCOC(=O)c2[nH]c(C)c(C(C)=O)c2C)cc1,8.51
22,Cc1cccn2c(=O)c3cc(S(=O)(=O)c4ccccc4)c(=N)n(CC4CCCO4)c3nc12 (stereo not shown),7.88

row,Compound,"hERG current change (%, negative = inhibition) at 1uM [%]"
1,CC1CCN(S(=O)C23CC4CC(CC(C4)C2)C3)CC1 (stereo not shown),16.3
2,CCOc1cc([N+](=O)[O-])cc(/C=C2/NC(=O)N(Cc3ccccc3F)C2=O)c1O,4.45
3,Cc1cccc(NC(=O)CSc2cccc3cccnc23)c1C,13.9
4,Cc1cc(=O)[nH]c(SCC(=O)NCC2CCCCC2)c1C#N,16
5,CCCCc1ccc(NC(=O)C(=O)NCCN2CCN(C(=O)c3ccc([N+](=O)[O-])cc3)CC2)cc1,0.387
6,CCC(C(=O)N1CCN(Cc2ccc3c(c2)OCO3)CC1)n1c(=O)[nH]c2ccccc2c1=O (stereo not shown),-8.55
7,Cc1[nH]n(-c2ccc([N+](=O)[O-])cc2)c(=O)c1C=NCCN1CCN(C(=O)c2ccccc2)CC1,-77
8,O=C(O)c1cccc(O)c1O,8.42
9,COCc1cc(Sc2ccc(OC)cc2)nc(-c2ccccc2)n1,16.2
10,O=C(CCCCCn1c(SCc2ccncc2)nc2ccccc2c1=O)NCc1ccco1,-88.4
11,CC(C)OCCCN1CN(S(=O)(=O)c2ccc(Cl)cc2)c2nc3ccccc3nc21,13.8
12,O=[N+]([O-])c1ccc(N2CCN(Cc3ccc4c(c3)OCO4)CC2)nc1,-29.2
13,Cc1ccc(-n2c(SCC(=O)NCc3cccs3)nnc2-c2ccoc2C)cc1,-16.5
14,COc1cccc(CC2(CO)CCCN(Cc3cn[nH]c3-c3ccc(F)cc3)C2)c1 (stereo not shown),6.39
15,Cc1ccc(S(=O)(=O)N(CC(O)CN2CCCCC2)c2ccccc2)cc1.Cl (stereo not shown),-60.5
16,CCOC(=O)C(C)Oc1cccc2c(=O)n(CC(=O)N3CCCc4ccccc43)ccc12 (stereo not shown),15.8
17,C=CCN1CCN(C(c2cc(OC)ccc2OC)c2nnnn2CC2CCCO2)CC1.Cl (stereo not shown),12.4
18,CCOC(=O)c1c(NCc2ccccc2)n[nH]c1C,4.96
19,CC1(C)Cc2c(cnn2-c2cccc(F)c2)C(NC(=O)c2csnn2)C1 (stereo not shown),-85
20,CCOc1ccc(C(=O)Nc2ccccc2N2CCN(C(=O)c3ccccc3)CC2)cc1[N+](=O)[O-],-84
21,Cn1c(SCC(=O)NC2CCS(=O)(=O)C2)nnc1-c1ccco1 (stereo not shown),10.3
22,O=C(CN1CCN(C(=O)c2c(F)cccc2F)CC1)Nc1ccccc1C(F)(F)F,3.09
